Reference: PubChem BioAssay (NCATS)
Where “and” joins values, the source holds several entries; their conditions need not be identical. Equal entries are not always repeated. Results filed as inconclusive are left out. Some compounds were tested as several samples or in several runs, with calls that do not always agree. Calls of active or inactive are those of the source. Calls follow the shape of the dose curve; as a rule, active = well fitted curve in the direction sought with a large enough effect; inconclusive = small, poorly fitted or top-dose-only effect, or another doubt; inactive = no such curve, though single readings can be large; an effect the other way counts as inactive or inconclusive.

Assays:
MKL-2 = test: qHTS assay to identify novel small-molecules to repurpose for Merkel cell carcinoma treatment (AID 1296009); conditions: MCC and control cell lines, CellTiter-Glo viability, 72 h; series mostly up to 46 µM; also: nearly all actives have a fitted effect of over 60% in size
Summary of the method: (§1)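 Viability readout: ATP luminescence (CellTiter-Glo) after 72 hr drug exposure at 37 degree celsius. Dose-response format was 8 points for NPC and 11 points for MIPE; data normalized to in-plate controls.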

NIH3T3 = test: as above; conditions: MCC and control cell lines, CellTiter-Glo viability, 72 h; at 44.8 µM (top of the series) unless noted
Summary of the method: as §1

UISO = test: as above; conditions: MCC and control cell lines, CellTiter-Glo viability, 72 h; series mostly up to 46 µM
Summary of the method: as §1

WaGa = test: as above; conditions: MCC and control cell lines, CellTiter-Glo viability, 72 h; series mostly up to 46 µM
Summary of the method: as §1

C33A = test: Primary qHTS to identify gynecologic anti-cancer compounds using libraries of approved drugs and bioactive compounds (AID 1345084); conditions: Gynecologic cancer cell panel viability, ATPlite luminescence, 48 h; series mostly up to 57.5 µM; also: nearly all actives have a fitted effect of over 55% in size
Summary of the method: (§2)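 48 h compound exposure at 37 C, 5% CO2; five-point qHTS. ATPlite luminescence readout of cell ATP.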

CAOV3 = test: as above; conditions: Gynecologic cancer cell panel viability, ATPlite luminescence, 48 h; series mostly up to 57.5 µM
Summary of the method: as §2

CASKI = test: as above; conditions: Gynecologic cancer cell panel viability, ATPlite luminescence, 48 h; series mostly up to 57.5 µM
Summary of the method: as §2

Es-2 = test: as above; conditions: Gynecologic cancer cell panel viability, ATPlite luminescence, 48 h; series mostly up to 57.5 µM
Summary of the method: as §2

HeLa = test: as above; conditions: Gynecologic cancer cell panel viability, ATPlite luminescence, 48 h; series mostly up to 57.5 µM
Summary of the method: as §2

Hek293T = test: as above; conditions: Gynecologic cancer cell panel viability, ATPlite luminescence, 48 h, control line for the selectivity index; series mostly up to 57.5 µM
Summary of the method: as §2

Measured: Potency
Potency is read from the fitted curve at half-maximal effect.

CC(C)OC(=O)C(C(=O)OC(C)C)=C1SC=CS1
inactive: all assays above

NC(=O)N1c2ccccc2CC(=O)c2ccccc21
6.68 µM (active) and inactive: MKL-2
inactive: all other assays above

O=c1cc(O)c(Cl)c[nH]1
inactive and 8.33 µM (active): WaGa
inactive: all other assays above

CCOc1cc(N)c(Cl)cc1C(=O)NCC1CN(Cc2ccc(F)cc2)CCO1 (stereo not drawn)
inactive: all assays above

C#CCN[C@@H]1CCc2ccccc21
inactive: all assays above

CC1=C(C(=O)O)N2C(=O)[C@@H](NC(=O)C(N)c3ccccc3)[C@H]2SC1 (stereo partly drawn)
inactive: MKL-2 | NIH3T3 | UISO | WaGa

Nc1nc(N)c2nc(CNc3ccc(C(=O)NC(CCC(=O)O)C(=O)O)cc3)cnc2n1 (stereo not drawn)
inactive: MKL-2

Cc1nnc(C(=O)NC(C)(C)c2nc(C(=O)NCc3ccc(F)cc3)c(O)c(=O)n2C)o1
inactive: all assays above

CC(C)(Sc1cc(C(C)(C)C)c(O)c(C(C)(C)C)c1)Sc1cc(C(C)(C)C)c(O)c(C(C)(C)C)c1
inactive: all assays above

COc1cc2c(Nc3ccc(Br)cc3F)ncnc2cc1OCC1CCN(C)CC1
inactive and 22.4 µM (active): C33A
20.9 µM (active) and inactive: UISO
inactive: all other assays above

CC(C)(C)NC(=O)[C@H]1CC[C@H]2[C@@H]3CC[C@H]4NC(=O)C=C[C@]4(C)[C@H]3CC[C@]12C
inactive: all assays above

NC(=O)c1cccc(N)c1
inactive: MKL-2 | NIH3T3 | UISO | WaGa

CCC(=O)O[C@]1(C(=O)CCl)[C@@H](C)C[C@H]2[C@@H]3CCC4=CC(=O)C=C[C@]4(C)[C@@]3(F)[C@@H](O)C[C@@]21C
inactive: all assays above

O=P(O)(O)C(O)(Cc1cccnc1)P(=O)(O)O
inactive: all assays above

OC(Cn1cncn1)(Cn1cncn1)c1ccc(F)cc1F
not listed: NIH3T3
inactive: all other assays above

COc1ccccc1OCC(O)COC(N)=O (stereo not drawn)
not listed: NIH3T3
inactive: all other assays above

C1CCC(C(CC2CCCCN2)C2CCCCC2)CC1 (stereo not drawn)
16.8 µM (active) and inactive: UISO
active: MKL-2 2.37 µM and 18.7 µM | WaGa 21.1 µM | C33A 31.6 µM | CAOV3 6.31 µM | CASKI 20 µM | Es-2 28.2 µM

CC(C)(C#N)c1cc(Cn2cncn2)cc(C(C)(C)C#N)c1
not listed: NIH3T3
inactive: all other assays above

COc1ccc2c(c1)c(CC(=O)OCC(=O)O)c(C)n2C(=O)c1ccc(Cl)cc1
not listed: NIH3T3
inactive: all other assays above

Nc1nc(N)nc(-c2cc(Cl)ccc2Cl)n1
not listed: NIH3T3
inactive: all other assays above

CCc1cc(C(N)=S)ccn1
not listed: C33A
inactive: all other assays above

CC(=O)[C@H]1CC[C@H]2[C@@H]3CC=C4C[C@@H](O)CC[C@]4(C)[C@H]3CC[C@]12C
not listed: HeLa
inactive: all other assays above

O=S(=O)(c1cccc2cnccc12)N1CCCNCC1
not listed: NIH3T3
inactive: all other assays above
